Test systems include NCI-H23 lung; NCI-H226 lung; NCI-H322M lung; HOP-62 NSCLC; NCI-H460 lung; HOP-92 NSCLC; NCI-H522 lung; A549/ATCC NSCLC; 786-0 renal; COLO 205 colon; DU-145 prostate; K-562 leukemia; MALME-3M melanoma; MDA-MB-231 breast; SF-268 CNS; SF-295 CNS; SF-539 CNS; UACC-257 melanoma; M14 melanoma.
What all share (assay): NCI-60 one-dose screen, 48 h (100 = growth as untreated, 0 = no growth, -100 = all killed)
Details in all cases: 10 µM

This is part of a sample that, as a whole, favours compounds with a hit. Of some 83,000 tested, about 20% had one in any assay.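 Compound tested at a single concentration for 48 hours in 96-well plates; a percent growth value below 10 was scored as active.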 A number with no mark means an inactive call. The source made the active and inactive calls.

`O=c1[nH]c2ccccc2cc1CSc1ccc(Nc2nccc(-c3ccc(Cl)cc3)n2)cc1`: the growth in the assay with NCI-H23 lung was -26.6% (active); with NCI-H226 lung, -70.5% (active); in the assay with NCI-H322M lung, 0.401% (active); in the assay with HOP-62 NSCLC it was -68% (active); with NCI-H460 lung, -59.6% (active); in the assay on HOP-92 NSCLC, -68.1% (active). For the same compound, the growth was 2.64% (active) in the assay with NCI-H522 lung; -39.7% (active) in the assay on A549/ATCC NSCLC; -80.1% (active) in the assay with 786-0 renal; -16% (active) in the assay with COLO 205 colon; -52% (active) with DU-145 prostate; 36.2% in the assay with K-562 leukemia. Moreover, the growth is -54.3% (active) in the assay with MALME-3M melanoma; -56.1% (active) in the assay with MDA-MB-231 breast; 2.16% (active) in the assay with SF-268 CNS; -90.8% (active) in the assay on SF-295 CNS; -89% (active) in the assay on SF-539 CNS; 54.1% in the assay with UACC-257 melanoma. Moreover, the growth in the assay on M14 melanoma is 30.8%.

Take `O=c1[nH]c2ccc(Cl)cc2cc1CSc1ccc(Nc2nccc(-c3ccc4ccccc4c3)n2)cc1`: the growth in the assay with NCI-H23 lung was 81.9%; in the assay with NCI-H226 lung, 50.5%; with NCI-H322M lung, 95.5%; in the assay on HOP-62 NSCLC, 85.8%; in the assay on NCI-H460 lung, 20.8%; in the assay on HOP-92 NSCLC, 88.1%. The growth in the assay on NCI-H522 lung is 80.5%; in the assay on A549/ATCC NSCLC, 22.7%; in the assay with 786-0 renal it was 64.8%; in the assay on COLO 205 colon, 31.8%; with DU-145 prostate it was 38.3%; in the assay on K-562 leukemia it was 85.7%. The growth in the assay with MALME-3M melanoma is 20%; in the assay on MDA-MB-231 breast, 55.2%; in the assay on SF-268 CNS it was 68%; in the assay on SF-295 CNS, 111%; with SF-539 CNS it was 94.1%; with UACC-257 melanoma it was 112%. Further, the growth in the assay on M14 melanoma is 88.4%.

Consider `COc1ccc(Nc2nc(N)n(Cc3cccc(Br)c3)n2)cc1`, for which the growth in the assay on NCI-H23 lung is 0.552% (active); in the assay with NCI-H226 lung it was 10%; in the assay with NCI-H322M lung, 27.7%; in the assay with HOP-62 NSCLC it was 35.1%; in the assay on NCI-H460 lung, -17.6% (active); in the assay with HOP-92 NSCLC, -36.9% (active). Also, the growth was -20.9% (active) with NCI-H522 lung; 19.6% in the assay on A549/ATCC NSCLC; -9.25% (active) in the assay with 786-0 renal; -46.6% (active) with COLO 205 colon; 22.6% with DU-145 prostate; 7.86% (active) in the assay with K-562 leukemia. Further, the growth in the assay with MALME-3M melanoma is -25% (active); in the assay with MDA-MB-231 breast, -5.79% (active); with SF-268 CNS, 16%; in the assay on SF-295 CNS, 4.42% (active); in the assay with SF-539 CNS, -3.08% (active); in the assay with UACC-257 melanoma, 6.73% (active). The growth in the assay on M14 melanoma was 0.65% (active).

In the case of `O=c1[nH]c2ccccc2cc1CSc1ccc(Nc2nccc(-c3ccc4ccccc4c3)n2)cc1`, the growth in the assay with NCI-H23 lung was 18.1%; with NCI-H226 lung, 19%; in the assay with NCI-H322M lung it was 70.1%; in the assay with HOP-62 NSCLC it was 74.7%; with NCI-H460 lung, 24.3%; with HOP-92 NSCLC, -3.82% (active). In addition, the growth in the assay on NCI-H522 lung is 71.5%; in the assay on A549/ATCC NSCLC, 22.4%; in the assay with 786-0 renal it was 51.7%; in the assay on COLO 205 colon it was 25.3%; with DU-145 prostate, 25.5%; with K-562 leukemia, 64%. In addition, the growth is 39% in the assay with MALME-3M melanoma; 30.5% with MDA-MB-231 breast; 72.1% in the assay on SF-268 CNS; 89.6% with SF-295 CNS; 16.1% in the assay on SF-539 CNS; 105% in the assay with UACC-257 melanoma. Also, the growth in the assay with M14 melanoma was 69.8%.

For the compound `COc1cnc2c(c1)C(=O)c1c-2n(CCCNCCO)c(=O)c2cc(OC)c(OC)cc12`, the growth with NCI-H23 lung is 3.38% (active); in the assay on NCI-H226 lung it was 15.4%; in the assay on NCI-H322M lung it was 30.9%; in the assay with HOP-62 NSCLC it was 12.1%; in the assay with NCI-H460 lung, 10.2%; in the assay on HOP-92 NSCLC, 54.4%. The growth in the assay on NCI-H522 lung is 15.1%; with A549/ATCC NSCLC, 43%; with 786-0 renal it was -11.9% (active); with COLO 205 colon, 15.4%; in the assay with DU-145 prostate, 15.6%; in the assay with K-562 leukemia it was 26.8%. Besides, the growth with MALME-3M melanoma is 49%; in the assay with MDA-MB-231 breast it was 19.2%; in the assay with SF-268 CNS, 44%; with SF-295 CNS, 6.94% (active); in the assay on SF-539 CNS it was -52.7% (active); with UACC-257 melanoma, 68.3%. Further, the growth with M14 melanoma was 23.1%.

Turning to `CCCn1c(O)c(N=Nc2nc(-c3cc4ccccc4oc3=O)cs2)c2cc(Br)ccc21`, the growth was 94.8% with NCI-H23 lung; 93.9% in the assay on NCI-H226 lung; 102% in the assay on NCI-H322M lung; 94.8% in the assay on HOP-62 NSCLC; 110% in the assay on NCI-H460 lung; 86.3% in the assay with HOP-92 NSCLC. In addition, the growth was 93.4% with NCI-H522 lung; 110% with A549/ATCC NSCLC; 75.1% in the assay on 786-0 renal; 139% with COLO 205 colon; 101% in the assay on DU-145 prostate; 110% with K-562 leukemia. The growth is 88% in the assay on MALME-3M melanoma; 89.2% in the assay on MDA-MB-231 breast; 89.8% in the assay on SF-268 CNS; 85.3% with SF-295 CNS; 85% in the assay on SF-539 CNS; 107% with UACC-257 melanoma. For the same compound, in the assay on M14 melanoma, the growth is 97.6%.

On to `CCCn1c(=O)c2[nH]c(-c3ccc(OCc4nc5ccc(C#N)cc5[nH]4)cc3)nc2n(CCC)c1=O`, for which the growth in the assay with NCI-H23 lung was 81.5%; in the assay on NCI-H226 lung, 51.2%; in the assay with NCI-H322M lung it was 76.3%; in the assay with HOP-62 NSCLC, 77.9%; in the assay with NCI-H460 lung, 66.2%; with HOP-92 NSCLC, 78.5%. Also, the growth was 71.1% in the assay with NCI-H522 lung; 79.9% in the assay on A549/ATCC NSCLC; 72.1% in the assay on 786-0 renal; 94.9% in the assay with COLO 205 colon; 79% in the assay with DU-145 prostate; 41.6% with K-562 leukemia. The growth with MALME-3M melanoma was 73.2%; in the assay on MDA-MB-231 breast, 30.8%; with SF-268 CNS, 80.4%; with SF-295 CNS, 76.7%; with SF-539 CNS, 64.9%; in the assay with UACC-257 melanoma, 99.5%. Further, the growth with M14 melanoma was 99.6%.

Consider `CN1CCc2c(sc3ncnc(N/N=C/c4cn(-c5ccccc5)nc4-c4ccc(Cl)cc4)c23)C1`, for which the growth was -20.6% (active) in the assay on NCI-H23 lung; 33.1% in the assay on NCI-H226 lung; 28.7% in the assay with NCI-H322M lung; 29.8% in the assay on HOP-62 NSCLC; 1.06% (active) with NCI-H460 lung; 45.7% with HOP-92 NSCLC. The growth in the assay with NCI-H522 lung is 3.5% (active); in the assay with A549/ATCC NSCLC it was 26.3%; in the assay with 786-0 renal, 25.3%; in the assay on COLO 205 colon, -30.1% (active); in the assay on DU-145 prostate, 31.4%; with K-562 leukemia, 9.51% (active). For the same compound, the growth is 17.8% in the assay with MALME-3M melanoma; 4.63% (active) with MDA-MB-231 breast; 30.7% in the assay with SF-268 CNS; 21.6% in the assay with SF-295 CNS; 7.13% (active) with SF-539 CNS; 8.67% (active) in the assay on UACC-257 melanoma. Moreover, in the assay with M14 melanoma, the growth is 16.6%.

These data come from PubChem BioAssay (NCI).
